“And” between values parts separate entries of the source, which are not always exact repeats. Identical values can stand only once. Compounds without any hit were thinned out: in the full panel of roughly 83,000, 20% have a hit.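 Compound tested at a single concentration for 48 hours in 96-well plates; a percent growth value below 10 was scored as active.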 Unmarked numbers belong to inactive results. The source made the active and inactive calls.

This experiment deals with HL-60(TB) leukemia. The experiment in a line: NCI-60 one-dose screen, 48 h (100 = growth as untreated, 0 = no growth, -100 = all killed). As to conditions: 10 µM unless noted.
Turning to `O=C(Nc1ccc(OS(=O)(=O)c2ccccc2)cc1)C12CC3CC(CC(C3)C1)C2`, the growth is 37.3%.

Take `C#Cc1cccc(Nc2ncnc3ccc(-c4cncc(NS(C)(=O)=O)c4)cc23)c1`: the growth is 4% (active).

As for `CN1CCN(Cc2ccc(NC(=O)c3cncc(C#Cc4cnccc4C(F)(F)F)c3)cc2C(F)(F)F)CC1`, the growth is 38.4%.

`CCC(=O)OC1=C(C)SC2=NC(c3ccc(Cl)c(Cl)c3)=CC(c3cc(OC)c(OC)c(OC)c3)N21` (centres undefined): the growth was 97.8%.

Turning to `COc1cc(-c2nn(-c3cccc(NC(=O)CN4CCOCC4)c3)cc2-c2cccnc2)ccc1Cl`, the growth is 84%.

Take `CCCCCCCOc1cccc(/C=C2\N=C3SCCCN3C2=O)c1`: the growth was 65%.

With `C#Cc1cccc(Nc2ncnc3ccc(-c4cnc(N)nc4)cc23)c1`, the growth is 34.2%.

Take `Cc1c(Cc2ccccc2)c(=O)oc2c(C)c(OCc3n[nH]c(=S)o3)ccc12`: the growth was 69.7%.

Regarding `Cc1ccc2cccc(Oc3ccc(Nc4ncnc5onc(-c6ccccc6)c45)cc3)c2n1`, the growth is 94.9%.

Take `COc1ccc(C(=O)COC(=O)[C@H](C[Se][Se]C[C@H](NC(=O)c2ccc(Br)cc2F)C(=O)OCC(=O)c2ccc(OC)cc2)NC(=O)c2ccc(Br)cc2F)cc1`: the growth was 2.8% (active).

For the compound `CCC1OC(OC)C=CC1=O` (centres undefined), the growth was 77%.

With `O=C(CC12CC3CC(CC(C3)C1)C2)NCCOCCOCCNC(=O)c1cc2c(o1)C(=O)c1ccccc1C2=O`, the growth was -16% (active).

With `O=C(CCN1CCCC1)Nc1ccc2c(NCc3ccc(F)cc3)c3ccccc3nc2c1`, the growth is -47.3% (active).

Take `O=C(c1ccc(Cl)cc1)C(NCCO)c1ccc(Cl)cc1` (centres undefined): the growth was 86.9% and 116%.

In the case of `CC(C)(C)c1nn(-c2ccccc2)c2c1C(=O)CSC(c1ccccc1Cl)N2` (centres undefined), the growth was -2.32% (active).

For the compound `Cc1cc(Cl)ccc1Nc1nc(C(F)(F)F)ccc1C(=O)NCC(=O)N/N=C/c1c(Cl)cccc1Cl`, the growth is 48.7%.

Turning to `CCCCN(CCCC)CCc1c(C)cc(C)c(CCN(CCCC)CCCC)c1O`, the growth is 7.15% (active).

For the compound `N=C(N)c1ccc(-c2ccc(-c3cc(F)cc(F)c3)o2)nc1`, the growth is 97.7%.

`C#CCOc1ccc2ncnc(Nc3ccc(NC(=O)CCl)cc3)c2c1`: the growth is -57.5% (active).

`C=C1C(=O)O[C@H]2[C@H]1CC/C(COC(=O)c1cccnc1)=C\CC[C@@]1(C)O[C@@H]21`: the growth is 2.18% (active).

`N#CC1C=CN(CC(N)=O)c2ccc3cccnc3c21` (centres undefined): the growth was 92.7%.

Turning to `COc1ccc(-c2nc3sc(C)nn3c2-c2nc3cc(C)c(C)cc3[nH]2)cc1`, the growth is 112%.

Take `O=C(NCCc1ccc(O)c(O)c1)C12CC3CC(CC(C3)C1)C2`: the growth was 57%.

In the case of `COc1ccc2c(c1)sc1nc(-c3ccc(N(C)C)cc3)cn12`, the growth was 65.4%.

Take `CC(=Nc1ccccc1)C1=C(O)C(Cc2ccc(O)cc2)NC1=O` (centres undefined): the growth was -51.5% (active).

As for `COc1ccc(-c2cnnn2-c2nonc2-n2cccc2)cc1OC`, the growth is 11%.

Consider `COc1ncc(-c2ccc3ncnc(Nc4cccc(Cl)c4)c3c2)cc1NS(C)(=O)=O`, for which the growth was 19.1%.

Turning to `O=C(N/N=C/c1c(Cl)cccc1Cl)c1cccnc1Nc1cccc(C(F)(F)F)c1`, the growth was 28.1%.

As to `CNc1ccc(Cl)cc1S(=O)(=O)c1ccccc1[N+](=O)[O-]`, the growth is 65.3% and 79.9%.

`O=C1CCCN1c1cccc2cccnc12`: the growth was 101%.

Consider `COc1ccc(C2C(C#N)=C(N)Oc3c2ccc2ccccc32)cc1` (centres undefined), for which the growth was 22.9%.

As to `O=C(Nc1ccc(F)cc1)c1ccccc1`, the growth is 97.5%.

Turning to `FC(F)(F)c1ccc2c(c1)N(CCCN1CCN(C3CC3)CC1)c1ccccc1S2`, the growth was 25.6%.

On to `c1cc(N2CCCC2)c2nc(-c3[nH]ncc3Nc3ncnc4[nH]ccc34)[nH]c2c1`, for which the growth was -15.9% (active).

As to `O=C(N/N=C/c1ccccc1)N/N=C/c1ccccc1`, the growth is 95.3% and 98.4%.

Take `C=CC(=O)NC(=O)Nc1ccccc1Cl`: the growth is 33.4%.

In the case of `O=S1(=O)CC(Br)C(Br)C1` (centres undefined), the growth is 34.4% and 81.8%.

`O=C1CCCN1C(O)CCN(Cc1ccccc1)Cc1ccc(Cl)cc1` (centres undefined): the growth is 96.4%.

Regarding `CCC1=C[C@@H]2CN(C1)Cc1c([nH]c3ccccc13)[C@@](C(=O)OC)(c1cc3c(cc1OC)N(C)[C@H]1[C@@](O)(C(=O)OC)[C@H](OC(C)=O)[C@]4(CC)[C@@H]5C[C@@H]5CN5CC[C@]31[C@@H]54)C2`, the growth is -57.3% (active).

Values taken from PubChem BioAssay (NCI).
